Test results: PubChem BioAssay (EPA / NIEHS)
Values joined by “and” are separate entries in the source; they are usually repeats but may differ in a detail not shown here. Equal values may be shown once. Some structures have more than one record in an assay (separate samples or runs), and their calls can disagree. Active and inactive are the calls of the source. The calls were made as follows: active = hit-call score of the fitted dose curve at least 0.9, where 1 is the maximum; inactive = score below 0.9.

Tests used:
[1] = ATG_M_32_CIS: Attagene CIS-FACTORIAL HepG2 Assay for M32 Transcription Factor (Internal Marker) (AID 2282949); settings: HepG2 Attagene cis-factorial M32 reporter, mRNA; actives raise or lower the signal;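 also: background control marker of the multiplexed CIS panel rather than a real target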
Summary of the method: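 Using DMSO as baseline, bidirectional curve fits were applied to reporter mRNA signals. These came from transiently transfected HepG2 cells exposed for 24 h, with RNA analysed by RT-PCR, FAM primer extension, HpaI digestion and CE.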

[2] = ATG_M_06_CIS: Attagene CIS-FACTORIAL HepG2 Assay for M06 Transcription Factor (Internal Marker) (AID 2282950); settings: HepG2 Attagene CIS-FACTORIAL M06 internal marker reporter; actives raise or lower the signal
Summary of the method: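 Cells (HepG2, transiently carrying cis-driven reporter units) receive chemical for 24 h before RNA isolation. Reporter cDNA is PCR-amplified, FAM-labelled by primer extension, HpaI-digested and sized on a capillary analyser.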

[3] = target: Hypoxia-inducible factor 1-alpha (Homo sapiens) (UniProt Q16665); assay: ATG_HIF1a_CIS: Attagene CIS-FACTORIAL HepG2 Assay for human Hypoxia Inducible Factor 1 (HIF1A) (AID 2282951); settings: HepG2 Attagene cis-factorial HIF1a reporter transcription; actives raise or lower the signal
Hypoxia-inducible factor 1-alpha (Homo sapiens), sequence (Q16665 whole entry, looked up): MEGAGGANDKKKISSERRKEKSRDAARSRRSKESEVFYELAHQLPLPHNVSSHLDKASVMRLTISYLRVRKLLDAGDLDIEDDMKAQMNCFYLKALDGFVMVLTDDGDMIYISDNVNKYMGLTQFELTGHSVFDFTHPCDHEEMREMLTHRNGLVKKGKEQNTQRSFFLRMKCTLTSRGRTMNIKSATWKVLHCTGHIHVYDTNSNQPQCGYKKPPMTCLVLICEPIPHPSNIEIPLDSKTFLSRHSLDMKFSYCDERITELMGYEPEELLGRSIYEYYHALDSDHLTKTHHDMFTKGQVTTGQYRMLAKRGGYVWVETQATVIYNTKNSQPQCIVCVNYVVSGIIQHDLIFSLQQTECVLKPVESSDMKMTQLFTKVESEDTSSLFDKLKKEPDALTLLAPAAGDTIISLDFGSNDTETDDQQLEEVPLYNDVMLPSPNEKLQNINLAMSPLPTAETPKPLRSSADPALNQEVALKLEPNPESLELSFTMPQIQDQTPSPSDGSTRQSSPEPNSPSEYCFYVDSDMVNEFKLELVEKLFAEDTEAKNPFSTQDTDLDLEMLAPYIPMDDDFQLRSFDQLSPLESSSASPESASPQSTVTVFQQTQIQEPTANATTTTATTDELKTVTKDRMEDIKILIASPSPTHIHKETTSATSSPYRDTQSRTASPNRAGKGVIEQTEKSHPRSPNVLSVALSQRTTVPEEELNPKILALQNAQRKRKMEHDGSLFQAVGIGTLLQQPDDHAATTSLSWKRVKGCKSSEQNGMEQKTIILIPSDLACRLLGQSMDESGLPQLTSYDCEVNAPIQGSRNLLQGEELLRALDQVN
Summary of the method: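 Dosed 24 h, transfected HepG2 cells yielded total RNA whose reporter transcripts were RT-PCR-amplified and sized by capillary electrophoresis using fluorescent labelling; DMSO defined baseline, with gain and loss of signal both fitted.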

[4] = target: Hepatocyte nuclear factor 6 (Homo sapiens) (UniProt Q9UBC0); assay: ATG_HNF6_CIS: Attagene CIS-FACTORIAL HepG2 Assay for human Hepatocyte Nuclear Factor 6 (HNF6) (AID 2282952); settings: HepG2 Attagene cis-factorial HNF6 reporter transcription; actives raise or lower the signal
Hepatocyte nuclear factor 6 (Homo sapiens), sequence (Q9UBC0 whole entry, looked up, the tested form may be a part): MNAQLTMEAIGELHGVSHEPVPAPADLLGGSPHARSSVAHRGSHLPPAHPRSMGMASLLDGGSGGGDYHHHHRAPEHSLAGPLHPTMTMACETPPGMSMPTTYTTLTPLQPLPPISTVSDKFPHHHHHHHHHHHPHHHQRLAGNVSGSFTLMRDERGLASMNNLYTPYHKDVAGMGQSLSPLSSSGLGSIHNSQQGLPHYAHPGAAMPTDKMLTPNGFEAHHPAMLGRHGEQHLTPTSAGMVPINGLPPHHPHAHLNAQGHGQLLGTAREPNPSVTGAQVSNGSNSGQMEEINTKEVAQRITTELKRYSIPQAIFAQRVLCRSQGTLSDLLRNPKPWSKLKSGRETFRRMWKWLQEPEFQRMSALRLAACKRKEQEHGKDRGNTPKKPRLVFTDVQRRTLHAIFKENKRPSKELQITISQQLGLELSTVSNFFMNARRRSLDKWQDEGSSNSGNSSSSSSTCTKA
Summary of the method: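 Twenty-four-hour chemical treatment of reporter-transfected HepG2 cells precedes RNA isolation, DNase-treated reverse transcription and PCR of reporter sequences. Labelled fragments are sized by capillary electrophoresis and fitted bidirectionally versus DMSO.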

[5] = target: Heat shock factor protein 1 (Homo sapiens) (UniProt Q00613); assay: ATG_HSE_CIS: Attagene CIS-FACTORIAL HepG2 Assay for human Heat Shock Transcription Factor 1 (HSE) (AID 2282953); settings: HepG2 HSE cis-reporter, Attagene RNA transcription; actives raise or lower the signal
Heat shock factor protein 1 (Homo sapiens), sequence (Q00613 whole entry, looked up): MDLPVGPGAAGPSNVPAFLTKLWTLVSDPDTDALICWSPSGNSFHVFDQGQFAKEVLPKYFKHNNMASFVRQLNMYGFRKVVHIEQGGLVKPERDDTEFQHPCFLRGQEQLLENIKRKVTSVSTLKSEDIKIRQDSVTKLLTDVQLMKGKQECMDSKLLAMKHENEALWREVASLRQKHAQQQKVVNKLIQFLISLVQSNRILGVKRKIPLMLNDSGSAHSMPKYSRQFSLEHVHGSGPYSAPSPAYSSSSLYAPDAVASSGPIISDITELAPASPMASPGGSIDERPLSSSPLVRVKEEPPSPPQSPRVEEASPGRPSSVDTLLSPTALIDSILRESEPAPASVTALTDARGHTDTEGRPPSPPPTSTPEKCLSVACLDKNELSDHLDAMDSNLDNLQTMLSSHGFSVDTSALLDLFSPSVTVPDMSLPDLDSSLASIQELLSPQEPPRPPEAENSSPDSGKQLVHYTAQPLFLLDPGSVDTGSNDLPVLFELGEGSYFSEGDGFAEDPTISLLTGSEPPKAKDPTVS
Summary of the method: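 Liver-derived HepG2 cells carry transiently introduced multiple reporter units governed by cis promoters. Reporter RNA measured 24 h post-dose through reverse transcription, PCR amplification, fluorescent labelling and capillary electrophoresis, normalised to DMSO.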

[6] = ATG_MRE_CIS: Attagene CIS-FACTORIAL HepG2 Assay for human Metal Responsive Element (MRE) (AID 2282954); settings: HepG2 MRE cis-reporter transcription, Attagene multiplex; actives raise or lower the signal
Summary of the method: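 Multiplexed cis-reporter assay in human HepG2 liver cells, 24 h incubation with test chemical. Reporter transcripts measured by RT-PCR and capillary electrophoresis; values from bidirectional curve fitting versus DMSO.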

[7] = ATG_PBREM_CIS: Attagene CIS-FACTORIAL HepG2 Assay for human Phenobarbital-responsive Enhancer Module (PBREM) (AID 2282955); settings: HepG2 PBREM cis-reporter, Attagene multiplexed transcription; actives raise or lower the signal
Summary of the method: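 Transfected liver-derived HepG2 cells exposed 24 h; PBREM reporter transcript quantified via RT-PCR and capillary electrophoresis, with activity in either direction referenced to DMSO.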

[8] = ATG_PPRE_CIS: Attagene CIS-FACTORIAL HepG2 Assay for human Peroxisome Proliferator-activated Response Element (PPRE) (AID 2282958); settings: HepG2 PPRE cis-element reporter, Attagene transcription factor profiling; actives raise or lower the signal
Summary of the method: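 Measured endpoint: PPRE-controlled reporter mRNA, detected by RT-PCR and capillary electrophoresis fluorescence, from transiently transfected HepG2 cells 24 h after dosing. Curves fitted in both directions using DMSO baseline.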

[9] = ATG_RORE_CIS: Attagene CIS-FACTORIAL HepG2 Assay for human RAR-related Orphan Receptor Element (RORE) (AID 2282959); settings: HepG2 Attagene cis-factorial RORE reporter, mRNA; actives raise or lower the signal
Summary of the method: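 Transiently transfected HepG2 reporter cells were treated 24 h. Reporter transcripts were detected by RT-PCR and capillary electrophoresis, with bidirectional fitting against DMSO.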

[10] = target: Transcription factor Sp1 (Homo sapiens) (UniProt P08047); assay: ATG_Sp1_CIS: Attagene CIS-FACTORIAL HepG2 Assay for human Specificity Protein 1 (Sp1) (AID 2282961); settings: HepG2 Sp1 cis-reporter transcription, actives raise or lower the signal
Transcription factor Sp1 (Homo sapiens), sequence (P08047 whole entry, looked up, the tested form may be a part): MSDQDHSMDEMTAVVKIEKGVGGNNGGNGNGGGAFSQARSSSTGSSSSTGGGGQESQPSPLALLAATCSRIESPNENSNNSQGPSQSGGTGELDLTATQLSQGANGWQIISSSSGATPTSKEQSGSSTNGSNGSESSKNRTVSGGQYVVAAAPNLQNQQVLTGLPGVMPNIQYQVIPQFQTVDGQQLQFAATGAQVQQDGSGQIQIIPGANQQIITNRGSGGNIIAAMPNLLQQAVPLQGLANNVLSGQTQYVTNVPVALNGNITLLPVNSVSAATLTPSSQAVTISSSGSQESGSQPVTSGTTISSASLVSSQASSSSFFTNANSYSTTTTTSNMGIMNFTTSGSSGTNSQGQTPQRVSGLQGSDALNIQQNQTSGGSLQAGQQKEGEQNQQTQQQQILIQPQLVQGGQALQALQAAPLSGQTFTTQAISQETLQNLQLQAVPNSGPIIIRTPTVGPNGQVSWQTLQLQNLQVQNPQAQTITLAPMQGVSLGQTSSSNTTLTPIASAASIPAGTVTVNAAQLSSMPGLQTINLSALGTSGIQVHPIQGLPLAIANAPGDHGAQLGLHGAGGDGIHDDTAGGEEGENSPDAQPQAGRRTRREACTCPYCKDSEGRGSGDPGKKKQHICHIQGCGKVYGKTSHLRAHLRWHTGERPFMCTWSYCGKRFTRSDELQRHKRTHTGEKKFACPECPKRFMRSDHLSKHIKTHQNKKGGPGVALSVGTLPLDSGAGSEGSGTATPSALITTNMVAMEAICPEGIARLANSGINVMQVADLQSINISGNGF
Summary of the method: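 Endpoint reflects endogenous Sp1 transcriptional activity, not an exogenous fusion protein: HepG2 cells with transfected cis-regulated reporters, 24 h dosing, RT-PCR/capillary electrophoresis mRNA read-out, DMSO-normalised bidirectional fit.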

[11] = ATG_SREBP_CIS: Attagene CIS-FACTORIAL HepG2 Assay for human Sterol Regulatory Element Binding (SREBP) (AID 2282962); settings: HepG2 Attagene cis-factorial SREBP reporter, mRNA; actives raise or lower the signal
Summary of the method: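 Endogenous factor activity is measured in HepG2 through multiplexed reporter units under cis-element control. Following a 24 h incubation, reporter transcripts are reverse-transcribed, PCR-amplified and sized by capillary electrophoresis; activity is fitted in both directions relative to DMSO.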

[12] = target: Signal transducer and activator of transcription 3 (Homo sapiens) (UniProt P40763); assay: ATG_STAT3_CIS: Attagene CIS-FACTORIAL HepG2 Assay for human Signal Transducer and Activator of Transcription 3 (STAT3) (AID 2282963); settings: HepG2, Attagene cis-factorial STAT3 reporter transcription; actives raise or lower the signal
Signal transducer and activator of transcription 3 (Homo sapiens), sequence (P40763 whole entry, looked up): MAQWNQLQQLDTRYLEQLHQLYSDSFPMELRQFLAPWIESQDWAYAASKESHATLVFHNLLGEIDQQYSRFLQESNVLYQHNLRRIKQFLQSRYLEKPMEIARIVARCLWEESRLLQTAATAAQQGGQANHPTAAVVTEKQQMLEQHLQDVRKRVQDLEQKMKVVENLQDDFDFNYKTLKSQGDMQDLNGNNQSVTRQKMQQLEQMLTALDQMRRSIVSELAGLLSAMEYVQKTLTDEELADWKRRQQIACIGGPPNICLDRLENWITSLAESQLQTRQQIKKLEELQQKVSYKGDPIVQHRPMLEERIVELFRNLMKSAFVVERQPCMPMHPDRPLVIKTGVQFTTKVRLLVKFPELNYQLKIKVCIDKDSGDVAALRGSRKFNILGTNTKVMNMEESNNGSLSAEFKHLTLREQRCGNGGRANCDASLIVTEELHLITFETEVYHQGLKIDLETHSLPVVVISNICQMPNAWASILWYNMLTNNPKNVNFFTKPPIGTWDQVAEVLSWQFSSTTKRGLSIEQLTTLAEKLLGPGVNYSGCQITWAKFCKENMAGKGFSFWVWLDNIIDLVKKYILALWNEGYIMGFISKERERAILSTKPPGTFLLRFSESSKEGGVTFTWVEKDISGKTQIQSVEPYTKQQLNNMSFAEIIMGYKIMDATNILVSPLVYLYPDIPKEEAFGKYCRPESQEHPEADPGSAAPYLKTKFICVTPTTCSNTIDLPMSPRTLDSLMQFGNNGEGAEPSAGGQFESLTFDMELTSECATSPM
Summary of the method: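 Cis-factorial format: endogenous transcription factors in HepG2 drive transfected reporter units. After 24 h treatment, reporter RNA was reverse-transcribed, amplified, FAM-labelled and HpaI-digested before CE analysis; activity scored in both directions against DMSO.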

[13] = ATG_TA_CIS: Attagene CIS-FACTORIAL HepG2 Assay for human TA Basal Promoter (AID 2282964); settings: HepG2 Attagene CIS-factorial TA basal promoter reporter; actives raise or lower the signal
Summary of the method: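 Background internal-marker endpoint from a 52-component HepG2 cis-reporter panel. Cells treated 24 h; reporter transcripts quantified via RT-PCR and CE fluorescence against DMSO baseline.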

[14] = ATG_TCF_b_cat_CIS: Attagene CIS-FACTORIAL HepG2 Assay for human T-Cell-Factor with beta-catenin (TCF/b-cat) (AID 2282965); settings: HepG2 TCF/beta-catenin cis-reporter transcription, actives raise or lower the signal
Summary of the method: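 Measured: reporter mRNA in HepG2 transiently transfected with cis-promoter reporter units, 24 h after chemical addition. Fitting was bidirectional, DMSO as negative control.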

[15] = ATG_TAL_CIS: Attagene CIS-FACTORIAL HepG2 Assay for human TAL Basal Promoter (AID 2282966); settings: HepG2 Attagene cis-factorial TAL promoter reporter; actives raise or lower the signal;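 also: background control endpoint measuring basal TAL promoter reporter mRNA not a specific factor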
Summary of the method: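 Human hepatoma HepG2 cells, transfected with promoter-regulated reporter units, were treated 24 h. Reporter transcript levels, measured through RT-PCR and capillary electrophoresis, were fitted for gain or loss relative to DMSO.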

[16] = ATG_TGFb_CIS: Attagene CIS-FACTORIAL HepG2 Assay for human Transforming Growth Factor (TGF) (AID 2282967); settings: HepG2 Attagene CIS TGFb reporter, mRNA transcription; actives raise or lower the signal
Summary of the method: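 Liver HepG2 line, cis-factorial reporter panel, 24 h dosing. Quantitation: RT-PCR products labeled with 6-FAM, cut with HpaI, resolved by capillary electrophoresis; DMSO-referenced bidirectional analysis.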

[17] = ATG_VDRE_CIS: Attagene CIS-FACTORIAL HepG2 Assay for human Vitamin D Receptor Element (VDRE) (AID 2282968); settings: HepG2 VDRE cis-reporter transcription, actives raise or lower the signal
Summary of the method: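 Measures endogenous factor activity through cis-element-driven reporter transcripts in transiently transfected HepG2. Cells are treated 24 h; reporter mRNA is quantified by RT-PCR and capillary electrophoresis; fitting is bidirectional.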

[18] = ATG_PXRE_CIS: Attagene CIS-FACTORIAL HepG2 Assay for human Pregnane X Receptor Element (PXRE) (AID 2282957); settings: HepG2 Attagene CIS-FACTORIAL PXRE reporter, mRNA; actives raise or lower the signal
Summary of the method: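 Bidirectional activity, baselined to DMSO, derived from reporter mRNA fluorescence (RT-PCR plus capillary electrophoresis) in HepG2 cells bearing cis-promoter reporter units, 24 h exposure.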

[19] = target: Paired box protein Pax-6 (Homo sapiens) (UniProt P26367); assay: ATG_Pax6_CIS: Attagene CIS-FACTORIAL HepG2 Assay for human Paired Box 6 (PAX6) (AID 2282956); settings: HepG2 CIS-FACTORIAL PAX6 reporter transcription, RNA readout; actives raise or lower the signal
Paired box protein Pax-6 (Homo sapiens), sequence (P26367 whole entry, looked up): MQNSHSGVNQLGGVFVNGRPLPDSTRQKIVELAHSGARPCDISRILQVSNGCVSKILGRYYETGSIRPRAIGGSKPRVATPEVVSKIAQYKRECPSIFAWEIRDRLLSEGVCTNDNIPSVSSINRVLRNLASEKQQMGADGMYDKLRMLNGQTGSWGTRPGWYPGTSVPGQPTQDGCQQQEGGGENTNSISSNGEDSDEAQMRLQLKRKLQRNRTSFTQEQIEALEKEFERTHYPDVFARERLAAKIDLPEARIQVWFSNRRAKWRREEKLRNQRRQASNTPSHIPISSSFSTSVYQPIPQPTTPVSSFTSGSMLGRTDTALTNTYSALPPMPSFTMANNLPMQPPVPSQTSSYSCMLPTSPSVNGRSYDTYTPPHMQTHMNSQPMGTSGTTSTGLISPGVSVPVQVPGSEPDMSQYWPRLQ
Summary of the method: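 Fluorescent RT-PCR products separated by capillary electrophoresis report PAX6-linked promoter mRNA in HepG2 cells 24 h post-dose. Curves fitted bidirectionally, DMSO as negative control.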

[20] = ATG_Sox_CIS: Attagene CIS-FACTORIAL HepG2 Assay for human SRY-box transcription factor (SOX) (AID 2282960); settings: HepG2 Attagene cis-factorial SOX reporter, mRNA; actives raise or lower the signal
Summary of the method: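 Gain- or loss-of-signal endpoint, fitted bidirectionally with DMSO as negative control. Based on reporter mRNA from transfected HepG2 cells harvested 24 h post-treatment and quantified via RT-PCR and capillary electrophoresis.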

Measured: AC50

CCc1cccc(CC)c1N(COC)C(=O)CS(=O)(=O)O
active: [7] 8.56 µM | [17] 5.6 µM
not listed: [18] | [19] | [20]
inactive: all other assays above

COc1cccc(O)c1
not listed: [8] | [16] | [19] | [20]
inactive: all other assays above

C[C@]12CC[C@@H]3c4ccc(O)cc4CC[C@H]3[C@@H]1C[C@@H](O)[C@@H]2O
inactive: [1] | [2] | [3] | [4] | [5] | [6] | [19] | [18] | [9] | [20] | [10] | [11] | [12] | [13] | [14] | [16] | [17]
active: [17] 27.1 µM

CCO[Si](CCC1CCC2OC2C1)(OCC)OCC (stereo not drawn)
not listed: [9] | [19]
inactive: all other assays above

O=S(=O)(O)C(F)(F)C(F)(F)C(F)(F)C(F)(F)C(F)(F)C(F)(F)C(F)(F)C(F)(F)C(F)(F)C(F)(F)F
active: [18] 83.7 µM and 40.3 µM | [16] 132 µM and 31.7 µM
not listed: [5]
inactive: all other assays above

O=C(CC(=O)C(F)(F)C(F)(F)C(F)(F)F)c1cccs1
active: [3] 12.8 µM and 16.5 µM | [6] 50 µM | [7] 69.7 µM | [18] 12.9 µM and 12.8 µM | [8] 8.07 µM and 26.2 µM | [10] 39.6 µM | [11] 16.2 µM and 80.3 µM | [15] 81 µM and 34.2 µM | [17] 11 µM
inactive: [1] | [2] | [4] | [6] | [7] | [20] | [10] | [12] | [13] | [14] | [16] | [17]

NCc1cccc(CN)c1
active: [3] 24.4 µM
not listed: [5]
inactive: all other assays above
